Rhodamine fluor: compound autofluorescence in rhodamine spectral region; Rhodamine-region fluorescence, 547/598 nm, Tris buffer; hits give high values; max dye-equivalent concentration, M; 0.05% of 59,000 active; AID 594; in the data active = max dye-equivalent concentration above about 11 nM; inconclusive = between about 1.1 nM and that limit
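Steps: pin-transfer compounds into pH 8.0 Tris (100 mM), hold 15 min at room temperature, image with a 547/598 nm filter pair, and convert intensities to rhodamine-equivalent concentration using a six-point on-plate rhodamine series.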
TexasRed autofl: compounds fluorescent in Texas Red spectral region; Compound fluorescence, Texas Red channel, 547/618 nm; hits give high values; max dye-equivalent concentration, M; 0.06% of 59,000 active; in the data active = max dye-equivalent concentration above about 10 nM; inconclusive = between about 1.1 nM and that limit
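Texas Red-region profiling: compounds in 100 mM Tris pH 8.0 were read at 547/618 nm after 15 min at room temperature. Intensities were normalized against a six-point Texas Red standard series to give dye-equivalent concentration.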
A647 autofl: compound autofluorescence in A647 spectral region | Compound fluorescence, A647 channel (570/671 nm), Tris buffer | max dye-equivalent concentration, M | 59,000 tested, under 10 active | AID 592;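 note: values scaled relative to a standard on each plate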
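Compounds pinned into 100 mM Tris pH 8.0, 15 min at room temperature, then read with 570 nm excitation/671 nm emission filters. Fluorescence normalized to an on-plate six-point Alexa 647 standard curve, giving dye-equivalent concentration per compound concentration.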
A488 autofl: compound autofluorescence in A488 spectral region | AID 591 | 0.1% of 59,000 active | max dye equivalency, M | compound autofluorescence, A488 spectral region, dye equivalency; Compound Type: qHTS ECL - MLSMR
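Intrinsic compound fluorescence is measured in 100 mM Tris buffer at pH 8.0 following 15 min incubation at room temperature. Intensities at 480 nm excitation/540 nm emission are calibrated to an on-plate A488 concentration series, giving dye-equivalent concentrations.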
Fluorescein autfl: compound autofluorescence in fluorescein spectral region. Compound autofluorescence, 480/540 nm, fluorescein-equivalent; hits give high values. max fluorescein-equivalent concentration, M. 0.91% of 59,000 active. AID 593; in the data active = max fluorescein-equivalent concentration above about 10 nM; inconclusive = between about 1.1 nM and that limit
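Fluorescein stocks ranging 3 mM down to 300 nM, plus DMSO blanks, were pinned alongside compounds to build a per-plate standard curve. Buffer: 100 mM Tris, pH 8.0. Incubation 15 min, room temperature; filters 480/540 nm.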
Resorufin autofl: compounds fluorescent in resorufin spectral region; AID 588; 0.04% of 59,000 active; Compound fluorescence, resorufin region 547/598 nm, buffer; hits give high values; max dye-equivalent concentration, M
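Tris 100 mM pH 8.0; compound added, 15 min RT; CCD imager read, ex 547 nm/em 598 nm; signal normalized to resorufin standard curve (six concentrations per plate) as dye-equivalent concentration.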
Active calls of the source: *; i = inactive; ? = inconclusive; ! = not confirmed by another sample. A selection: hits, their analogues and other compounds. The true share with any hit is near 0.9%. Unless noted, the rule behind the calls is not given here.

SMILES	Rhodamine fluor	TexasRed autofl	A647 autofl	A488 autofl	Fluorescein autfl	Resorufin autofl
COc1cc2c3cc1Oc1cc(ccc1O)C[C@@H]1c4c(cc(OC)c(O)c4Oc4ccc(cc4)C[C@H]3[N+](C)(C)CC2)CC[N+]1(C)C	i	i	1.9e-08	i	i	i
CCOC(=O)c1ccc(CC(=O)c2oc3cc(O)ccc3c2C)o1	i	?	4.9e-09	i	2.3e-08M*	i
Cc1c(Nc2nc3ccccc3nc2NS(=O)(=O)c2ccccc2)c(=O)n(-c2ccccc2)n1C	i	i	1e-09	i	i	i
CC(=O)N1C(=O)N(C(C)=O)C2C1N(C(C)=O)C(=O)N2C(C)=O (stereo unspecified)	i	i	1e-09	i	i	i
COc1cccc2c1C(=O)c1c(O)c3c(c(O)c1C2=O)C[C@](O)(C(C)=O)C[C@H]3O[C@@H]1C[C@H](N)[C@H](O)[C@H](C)O1	6e-08M*	5.9e-08M*	7e-09	?	2e-07M*	4.5e-08M*
COc1ccc(C2CNC(=O)C2)cc1OC1CCCC1 (stereo unspecified)	i	i	1.3e-09	i	1.1e-08M*	i
CCC1(c2ccccc2)C(=O)NCNC1=O	i	i	3.4e-08	i	1.2e-08M*!	i

Bioassay records: PubChem, National Center for Advancing Translational Sciences (NCATS)
